The entries come from a sample that favours hits as a whole.
ST2 inh – IL1RL1 inhibition; AlphaLISA ST2-Fc/biotin-IL-33 interaction, 1 h; Q01638; inhibition, % for hits at 17 µM; hit rate 2.3% among 78,000; in the data active means inhibition above about 30%
Target sequence (Q01638 whole entry, looked up): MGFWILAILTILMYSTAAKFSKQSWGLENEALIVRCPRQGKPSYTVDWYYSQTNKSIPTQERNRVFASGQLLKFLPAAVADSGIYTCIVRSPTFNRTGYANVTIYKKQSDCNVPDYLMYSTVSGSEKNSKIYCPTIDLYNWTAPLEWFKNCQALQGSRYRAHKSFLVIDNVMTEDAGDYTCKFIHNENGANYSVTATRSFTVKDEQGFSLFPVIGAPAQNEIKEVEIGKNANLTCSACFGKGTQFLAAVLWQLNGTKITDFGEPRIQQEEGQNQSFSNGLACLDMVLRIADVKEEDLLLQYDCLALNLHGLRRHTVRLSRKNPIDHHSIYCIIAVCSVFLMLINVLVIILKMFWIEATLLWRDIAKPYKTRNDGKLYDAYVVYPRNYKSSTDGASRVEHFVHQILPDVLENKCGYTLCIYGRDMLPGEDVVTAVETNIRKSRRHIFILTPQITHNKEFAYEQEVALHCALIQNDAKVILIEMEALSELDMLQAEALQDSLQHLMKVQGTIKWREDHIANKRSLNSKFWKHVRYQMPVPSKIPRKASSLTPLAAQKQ
Each line names hits and unclear results; the compound was inactive in the other large screens; ! = a repeat was not active.

Cc1cc(N(C)C)nc(Nc2ccc(NC(=O)c3ccccc3C(F)(F)F)cc2)n1	none
NCCCNc1ccc(Cl)cc1[N+](=O)[O-]	none
COc1cc(OC)cc(C(=O)Nc2ccc(Nc3nc(C)cc(N(C)C)n3)cc2)c1	none
COc1ccc(C(=O)N2CCCCC2)cc1[N+](=O)[O-]	none
COc1ccc2oc(=Nc3ccc(Cl)cc3Cl)c(C(=O)NC(C)=O)cc2c1	ST2 inh 33%
Cc1ccc(N2C(=O)S/C(=C\c3ccc4c(c3)OCO4)C2=O)cc1	none
O=C(c1cccc(Br)c1)N1CCOCC1	none
O=C(Nc1ccccc1F)C1CCN(S(=O)(=O)c2cccs2)CC1	none
CCCOc1ccc(-c2nc3s/c(=C\c4ccco4)c(=O)n3n2)cc1	none
O=S(=O)(c1ccc(-c2csc(=Nc3ccc(Cl)cc3)n2CCCO)cc1)N1CCCC1	ST2 inh 40.0%
O=C(c1ccco1)N(C(=O)c1ccco1)c1c(Cl)cc(Cl)c2cccnc12	none
COc1ccccc1CNC(=O)C[C@@H]1CCNC[C@@H]1Cc1cc(-c2ccccc2)on1	none
CC(=O)Sc1nc(O)c(C=C2C=c3ccc(C)cc3=NC2=O)[nH]1	ST2 inh 31.0%
CCSC1=N/C(=C\c2ccc(N(CC)CC)cc2OC)C(=O)S1	ST2 inh 65.0%
N#C/C(=C/c1ccc(Br)cc1)c1nc(-c2cccs2)cs1	ST2 inh 40%
O=C(NCCc1ccc(Cl)cc1)c1ccc(Cn2c(=O)[nH]c3ccsc3c2=O)cc1	ST2 inh 37%!
Cc1cccc(N2C(=O)CC(Sc3nccc(C)n3)C2=O)c1 (configuration not stated)	none
O=C(Nc1ccccc1)c1cc2ccccc2oc1=Nc1cccc(F)c1	none
COc1ccccc1N=c1oc2ccccc2cc1C(=O)Nc1ccccc1	ST2 inh 41%
CC(=O)c1ccc(N2CN=c3s/c(=C\c4cccnc4)c(=O)n3C2)cc1	none
COc1ccccc1NC(=O)C(C(C)C)N1C(=O)c2ccccc2C1=O (configuration not stated)	none
Cc1c(O)ccc2c(=O)c(Oc3ccccc3)coc12	none
Cc1ccc2oc(=O)c(-c3nc4ccccc4s3)cc2c1	ST2 inh 36%
CN1C(=O)C(C2C(=O)NC(=O)NC2=O)(C2C(=O)NC(=O)NC2=O)c2ccccc21	none
CCc1cc2c(=O)c(-c3ccc(OC)cc3)c(C)oc2cc1OC	none
COc1ccc(-c2nnc(-c3ccc(OC)cc3)o2)cc1	none
COc1cc(/C=C2/OC(=O)c3c2cc(C)[nH]c3=O)ccc1O	none
CN(C)CC1(O)CCCN(C(=O)c2ccccc2N2CCCC2)CC1 (configuration not stated)	none
COC(=O)[C@@H]1CCCN1Cc1cnc2c(-c3ccccc3)cnn2c1	none
COc1cc(C(=O)ON2C(=O)CCC2=O)cc(OC)c1OC	none
CCOc1ccccc1CN1CCNC(=O)C1CC(=O)N1CCCCO1 (configuration not stated)	none
CCOC(=O)c1c(C)oc2ccc(OC(=O)c3ccc(Br)cc3)cc12	none
CCN1CCN(C(=O)c2cc3c(=O)n4ccccc4nc3n2C)CC1	none
COc1ccc(C2(CC(=O)N3CCN(c4ccc(Cl)cc4)CC3)CC(=O)N(C)C2=O)cc1 (configuration not stated)	none
Cc1ccc(S(=O)(=O)Cc2noc([C@@H]3C[C@@H](O)CN3Cc3ccc(S(C)(=O)=O)cc3)n2)cc1	none
COc1ccc(S(=O)(=O)N=C2C=C(Nc3ccc(C)cc3)C(=O)c3ccccc32)cc1	ST2 inh 92.0%
CCN1C(=O)N(CCN(C)C)C(=O)C12CCN(Cc1ccc(SC)cc1)CC2	ST2 inh 51.0%
COc1ccc(OC)c(C(=O)c2ccc(C(=O)Nc3cccc([N+](=O)[O-])c3)cc2)c1	none
CCc1nnc(NC(=O)c2c(F)c(F)c(F)c(F)c2F)s1	none
CCOC(=O)c1ccc2[nH]cc(C(=O)c3ccccc3)c(=O)c2c1	none
CC(C)Cn1cncc1CNC(=O)c1cc2n(n1)CCN(C)C2	none
COc1ccc(CC(=O)N(c2ccc(Br)cc2)C2C=CS(=O)(=O)C2)cc1 (configuration not stated)	none
O=C(Cn1c2ccccc2c(=O)c2ccccc21)Nc1ccccc1Br	none
CCOc1ccc(-c2nc3s/c(=C\c4ccc(F)cc4)c(=O)n3n2)cc1	none
Cc1cc([N+](=O)[O-])nn1CCCC(=O)Nc1ccc(Cl)c(Cl)c1	none
COc1cc(OC)cc(C(=O)Nc2c(C(=O)Nc3cccc(F)c3)oc3ccccc23)c1	none
Cc1csc(=Nc2ccccc2)n1CC(=O)c1ccc(Cl)cc1	ST2 inh 36%
Cc1ccc(S(=O)(=O)Nc2cc(Br)c3oc4c(c3c2)C(=O)CCC4)c(C)c1	none
Nc1c(C(=O)Nc2ccccc2)sc2nc3c(cc12)CCCCC3	none
O=C(O)CC1(CC(=O)N[C@H]2CO[C@H]3[C@@H]2OC[C@@H]3n2nnnc2Oc2ccc(-n3ccnc3)cc2)CCCC1	none
CC(=O)Nc1ccc(N=Cc2cc(Br)cc(Cl)c2O)cc1	none
NC(=O)c1ccccc1	none
COc1ccc(C(=O)N2CCC(c3nn(C)c(=O)n3-c3ccccc3)CC2)o1	none
O=C1CCCN1CCC1CCCCN1C(=O)NCc1ccc(Cl)cc1 (configuration not stated)	none
O=[N+]([O-])c1cccc(N=Cc2nc(-c3ccccc3)oc2O)c1	none
Cc1ccc(S(=O)(=O)N2CCOCC2)c(C)c1C	none
COc1ccc(CCNC(=O)c2sc3nc(-c4ccc(OC)cc4)ccc3c2N)cc1	none
CCOC(=O)C1C(=O)C=C(c2ccco2)CC1c1ccc(OC)c(OC)c1 (configuration not stated)	none
Cc1ccc(S(=O)(=O)N2CN3CN(C2)CN(S(=O)(=O)c2ccc(C)cc2)C3)cc1	ST2 inh 46%
CC(=O)N1/C(=C/c2ccc([N+](=O)[O-])cc2)C(=O)c2ccccc21	ST2 inh 51%
COc1ccc(C(=O)Nc2cccc(-c3nc4ncccc4o3)c2C)cc1Cl	none
CN(CC1CCN(CCc2ccc(F)cc2)CC1)C(=O)c1n[nH]c2ccccc12	none
COc1ccc(Cl)cc1NC(=O)c1cccs1	none
Nc1ccc(OCC(=O)N2CCOCC2)cc1	none
CC1OC2OC(=O)C3(C)CC4=C(CO)C5=C(CC(=O)C4(C)C(C1=O)C23)C(C)(C)OC(=O)C5 (configuration not stated)	none
COc1ccccc1NC(=O)C(=O)NC1CCCCCC1	none
Cn1cc(SCC(=O)Nc2ccc(Br)cc2)c2ccccc21	none
COc1ccc(CNC(=O)C2C3C=CC4(CN(Cc5cccs5)C(=O)C24)O3)cc1 (configuration not stated)	none
COc1cc(Br)c(/C=C2\C(=O)N(c3ccccc3)N=C2C)cc1OC	none
COc1cc(C2C(C#N)=C(N)Oc3n[nH]c(-c4ccccc4)c32)ccc1O (configuration not stated)	none
COc1ccc(Nc2ccc3c4c(ncnc24)-c2ccccc2C3=O)cc1	none
CCOC(=O)C1C(=O)C=C(c2cccc(OC)c2)CC1c1ccc(OC)c(OC)c1 (configuration not stated)	none
COc1cccc(/C=C2\CS/C(=C\c3cccc(OC)c3OC)C2=O)c1OC	ST2 inh 39%
O=C(Nc1cccc(Cl)c1)c1cccs1	none
Cn1c(=NC(=O)c2ccc(S(=O)(=O)N3CCCC3)cc2)sc2cc(Cl)ccc21	none
CCNc1nc2ccccn2c(=O)c1/C=C1\SC(=O)N(CC)C1=O	ST2 inh 30%

Assay outcomes (PubChem)
